An excerpt weighted towards active compounds, which were near 4.4% of everything screened.
PfHsp90 yeast 2 – reduces growth (ATP signal) of yeast expressing P. falciparum Hsp90; actives 0.32% (n = 310,000); AID 504621; inhibition, % at 9.4 µM; S. cerevisiae expressing PfHsp90, BacTiter-Glo ATP, 48 h; yeast lacking PDR1 and PDR3 efflux regulators;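 active = every replicate shows inhibition above about 80%, whatever the replicate mean, limit read from the data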;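 also: 0% = DMSO neutral controls and 100% = 20 µM radicicol positive controls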
tim23-1 inh – inhibits growth of tim23-1 mutant yeast; S. cerevisiae tim23-1 growth, BacTiter-Glo luminescence, 24 h; inhibition, % at 20 µM; actives 1.3% (n = 330,000); AID 463212;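 active = growth inhibition of the mutant yeast at or above 50%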;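 also: temperature-sensitive mutant grown at 25 °C; plate controls were DMSO-treated mutant yeast for no effect and medium wells lacking yeast for full effect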
Mot1-301 SUMO – inhibitors of SUMOylation pathway: yeast Mot1-301 growth rescue; S. cerevisiae Mot1-301 growth rescue, ATP luminescence, 38.5C; percent above DMSO median, 100 means doubled; growth rescue, % at 18.8 µM; actives 1% (n = 320,000); AID 2716;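 active = every valid replicate shows activation above 250% relative to neutral control wells; inactive = the rest, any valid replicate at or below 250%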;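 also: OY570 slx delta 5 strain wells were the positive control but not used for scaling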
tim10-1 inh – inhibits growth of tim10-1 mutant yeast. actives 2.2% (n = 330,000). S. cerevisiae tim10-1 ts strain growth, BacTiter-Glo, 24 h. inhibition, % at 20 µM;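 active = inhibition of at least 40%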;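 also: mutant grown at 25 °C; 0% = DMSO wells with yeast and 100% = wells holding no yeast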
TIM10 inh – inhibits growth of TIM10 yeast strain. actives 1.4% (n = 330,000). S. cerevisiae TIM10 strain growth, BacTiter-Glo luminescence, 24 h. AID 463195. inhibition, % at 10 µM;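 active = inhibition of 40% or more at the single tested concentration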;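 also: wild-type TIM10 isogenic control strain grown at permissive 25 °C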
tim10-1 conf – confirmation of tim10-1 mutant yeast growth inhibitors. shares compounds with tim10-1 inh. S. cerevisiae tim10-1 ts strain growth, BacTiter-Glo, 24 h. inhibition, % at 20 µM. actives 56% (n = 7,400). AID 463213;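 active = inhibition of yeast growth at or above a set limit in either of two repeat tests at 20 µM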;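 also: tim10-1 mutant grown at permissive 25 °C to find synthetic lethal compounds; 0% = DMSO yeast wells and 100% = medium wells without yeast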
TIM10 conf – confirmation of TIM10 yeast growth inhibitors; AID 463215; S. cerevisiae tim10 strain growth, BacTiter-Glo luminescence, 24 h; shares compounds with TIM10 inh; inhibition, % at 10 µM; actives 63% (n = 4,600);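 active = inhibition of yeast growth at or above a set limit in either of two replicates at 10 µM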;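 also: this counterscreen used the strain with wild-type TIM10; 0% = yeast with DMSO and 100% = medium wells lacking yeast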
Starred values were filed as active, the others as inactive.

Screening COCCn1c(SCC(=O)NCCCN2CCCC2=O)nc2sc3c(c2c1=O)CCCC3 returned PfHsp90 yeast 2 6.
Screening O=C1CN(C(=S)NC(=O)c2ccccc2[N+](=O)[O-])CCN1 returned PfHsp90 yeast 2 -15, tim23-1 inh 4, Mot1-301 SUMO -18, tim10-1 inh -14 and TIM10 inh 0.
`Cn1cccc1/C=C1\CC(C(C)(C)C)C/C(=C\c2cccn2C)C1=O` (centres undefined) gave tim23-1 inh 40, Mot1-301 SUMO 2, tim10-1 inh 45*, TIM10 inh 41*, tim10-1 conf 43* and TIM10 conf 42*.
For O=c1c2ccccc2nc(/C=C/c2ccc([N+](=O)[O-])o2)n1CCCO the results were PfHsp90 yeast 2 -22, tim23-1 inh -16, Mot1-301 SUMO -12, tim10-1 inh 86*, TIM10 inh 59*, tim10-1 conf 83* and TIM10 conf 22.
For c1ccc(-c2c(-c3ccccc3)n(Cc3ccco3)c3ncnc(NCCCn4ccnc4)c23)cc1 the results were PfHsp90 yeast 2 104*, tim23-1 inh -31, Mot1-301 SUMO 53, tim10-1 inh 40*, TIM10 inh 45*, tim10-1 conf 38* and TIM10 conf 11.
`Cc1cccc(N=c2c([N+](=O)[O-])nn(-c3ccc(Cl)cc3)n2O)c1` gave PfHsp90 yeast 2 -4, tim23-1 inh 29, Mot1-301 SUMO 23, tim10-1 inh -18 and TIM10 inh -139.
`CCC(c1nnnn1CCc1ccccc1)N1CCN(c2ccc(OC)cc2)CC1` (centres undefined) gave PfHsp90 yeast 2 -12, tim23-1 inh 26, tim10-1 inh 41*, TIM10 inh 43*, tim10-1 conf 14 and TIM10 conf 24.
Screening CCOc1ccc(C(=O)N2CCN(c3cccc(C)c3C)CC2)cc1 returned tim23-1 inh 43, Mot1-301 SUMO 3, tim10-1 inh 45*, TIM10 inh 42*, tim10-1 conf 33* and TIM10 conf 32*.
`O=C1CC(c2ccc3c(c2)OCCO3)Oc2ccc([N+](=O)[O-])cc21` (centres undefined) gave PfHsp90 yeast 2 -14, tim23-1 inh 47, Mot1-301 SUMO -1, tim10-1 inh 42*, TIM10 inh 45*, tim10-1 conf 39* and TIM10 conf 54*.
`Cn1nc(C(=O)Nc2cccc(S(=O)(=O)N3CCCCC3)c2)c2ccccc2c1=O` gave tim23-1 inh 15, tim10-1 inh 11 and TIM10 inh -3.
`Cc1ccc(NCc2nnc(SCC(=O)N(Cc3ccccc3)C(C)(C)C)o2)c(C)c1` gave PfHsp90 yeast 2 -15, tim23-1 inh 29, Mot1-301 SUMO -8, tim10-1 inh 34, TIM10 inh 41* and TIM10 conf 16.
Screening O=S(=O)(Nc1ccccn1)c1cccs1 returned tim23-1 inh -6, Mot1-301 SUMO -10, tim10-1 inh 0 and TIM10 inh 6.
CCOC(=O)CNC(=O)COc1coc(CN2CCN(c3ccccc3F)CC2)cc1=O was read as PfHsp90 yeast 2 25, tim23-1 inh -16, Mot1-301 SUMO -18, tim10-1 inh -1 and TIM10 inh -2.
c1ccc(Cn2cnc3ccccc32)cc1 was read as PfHsp90 yeast 2 -7, tim23-1 inh -8, Mot1-301 SUMO 71, tim10-1 inh 0 and TIM10 inh -10.
Cc1nn(Cc2ccc(C(=O)NN)cc2)c(C)c1Cl was read as PfHsp90 yeast 2 -1, tim23-1 inh 36, Mot1-301 SUMO 95, tim10-1 inh 19 and TIM10 inh 1.
`CCCCNC(=O)C12CCC(C)(C(=O)C1Br)C2(C)C` (centres undefined) gave PfHsp90 yeast 2 0, tim23-1 inh 0, Mot1-301 SUMO 19, tim10-1 inh -1 and TIM10 inh -26.
For CCCN1CCN(C(=O)c2ccc3nc(CC)c(CC)nc3c2)CC1 the results were PfHsp90 yeast 2 1, tim23-1 inh -2, Mot1-301 SUMO 7, tim10-1 inh -3 and TIM10 inh 3.
`CCOCCOC(=O)C(C)Oc1ccc(Oc2ncc(Cl)cc2Cl)cc1` (centres undefined) gave PfHsp90 yeast 2 -4, tim23-1 inh 20, Mot1-301 SUMO -14, tim10-1 inh 25 and TIM10 inh 24.
`Cc1cccc(OCC(=O)Nc2ccc(S(=O)(=O)N3CCCC3)cc2)c1` gave PfHsp90 yeast 2 -23, tim23-1 inh 25, Mot1-301 SUMO 3, tim10-1 inh 44*, TIM10 inh 45*, tim10-1 conf 37* and TIM10 conf 47*.
`O=C(Nc1cccc(C(F)(F)F)c1)c1cccnc1NCCc1ccccc1` gave PfHsp90 yeast 2 45, tim23-1 inh 40, Mot1-301 SUMO 19, tim10-1 inh 44*, TIM10 inh 43*, tim10-1 conf 30* and TIM10 conf -5.
For Cn1c(-c2ccccc2)c(/C=N/NC(=O)c2ccc(O)cc2)c2ccccc21 the results were PfHsp90 yeast 2 -18, tim23-1 inh 3, Mot1-301 SUMO -10, tim10-1 inh 8 and TIM10 inh 16.
`COc1ccc(/C(C)=N/NC(=S)NCCc2ccccc2)cc1` gave PfHsp90 yeast 2 -26, tim23-1 inh 44, tim10-1 inh 41*, TIM10 inh 47*, tim10-1 conf 35* and TIM10 conf 13.
Screening Cc1ccc(/C(N)=N/OC(=O)c2ccc3c(c2)OCO3)cc1 returned PfHsp90 yeast 2 2, tim23-1 inh 26, Mot1-301 SUMO -5, tim10-1 inh 56*, TIM10 inh 63*, tim10-1 conf 52* and TIM10 conf -12.
COc1ccc(/C=C/C(=O)c2c(C)nc3ccccn23)cc1 was read as tim23-1 inh 22, Mot1-301 SUMO 10, tim10-1 inh 23 and TIM10 inh 17.
For Cc1cc(C)n(-c2nc(-n3nc(C)cc3C)c3c4c(sc3n2)COC(C)(C)C4)n1 the results were tim23-1 inh 43, Mot1-301 SUMO -16, tim10-1 inh 50*, TIM10 inh 41*, tim10-1 conf 34* and TIM10 conf 25.
Screening CCCc1cc(NCc2ccccn2)n2nc(C)c(-c3ccccc3)c2n1 returned PfHsp90 yeast 2 107*, tim23-1 inh 45, Mot1-301 SUMO -24, tim10-1 inh 43*, TIM10 inh 47*, tim10-1 conf 58* and TIM10 conf 76*.

From PubChem BioAssay
